Compound activity from PubChem.
A selection: hits, their analogues and other compounds. The true share with any hit is near 19%.
HT1080 IDH1KD tx – toxicity to HT-1080 IDH1 knockdown cells (counter line) | HT-1080 IDH1 knockdown viability, ATP luminescence, 48 h | Potency, µM (series often up to 46.1 µM), for inactives: at the top dose activity, negative = toxicity, hits mostly cytotoxic | actives 2% (n = 360,000) | AID 686971;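 note: potency is the fitted concentration of half-maximal effect; 0% = DMSO wells and -100% = cell-free medium wells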
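Viability of IDH1-knockdown HT-1080 fibrosarcoma cells was assessed by CellTiter-Glo after 48 h at 37 °C with titrated compound; concentration-effect curves were classified by fit quality and response size.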
TDP1 cell CPT – DT40-hTDP1 cell growth loss with CPT; actives 12% (n = 420,000); chicken DT40 Tdp1-/-;hTDP1 cells + 20 nM CPT, ATP luminescence, 48 h; Potency, µM (doses to about 46.2 µM), for inactives: at the top dose activity change, negative = growth inhibition, usual class: inhibitors; note: potency is the fitted concentration of half-maximal effect; nearly all actives have a fitted effect of over 55% in size
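Chicken DT40 Tdp1-/- cells stably complemented with human TDP1 were seeded at 400 cells/well in medium containing 20 nM camptothecin, exposed to pin-transferred compounds, and grown at 37 °C for at least 48 hr. Viability was read as ATP luminescence.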
ELG1 DNA repair – ELG1-dependent DNA repair inhibition. HEK293T ELG1-luciferase reporter, luminescence, 16 h; DNA damage induced by 5-fluorouridine. Potency, µM (series often up to 46.1 µM), for inactives: at the top dose activity change, negative = inhibition, most hits filed as inhibitors. actives 2.3% (n = 330,000); note: potency is the fitted concentration of half-maximal effect; nearly all actives have a fitted effect of over 55% in size
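Quantitative HTS, concentration-response format. 2,000 cells/well co-treated with 5-fluorouridine and compound, 16 hr in 5% CO2 at 37 °C; ONE-Glo luminescence read after 30 min.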
IL-1B inflam inh – inflammasome signaling inhibition, IL-1 beta readout; THP-1 LPS/ATP IL-1B secretion, AlphaLISA, 16 h; stronger effect = lower value; activity change, % at 57.5 µM; actives 4.7% (n = 360,000); AID 743279; in the data active = activity change below about -50%; inconclusive = mostly about -30% to -49%
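Secreted IL-1B measured by AlphaLISA bead assay after 16 h compound exposure of THP-1 cells; compounds (final up to 57.5 uM) added 1 h before LPS (250 ng/mL) and ATP (1.25 mM) stimulation; lower signal means less secretion.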
TDP1 cell noCPT – qHTS for Inhibitors of human tyrosyl-DNA phosphodiesterase 1 (TDP1): qHTS in cells in absence of CPT. actives 15% (n = 420,000). AID 686978, 2013. DT40 Tdp1-/- hTDP1 cells, no CPT, ATP luminescence, 48 h. Potency, µM (series often up to 46.2 µM), inactives show at the highest dose activity change, negative = growth inhibition, hits mostly inhibitors; note: potency is the fitted concentration of half-maximal effect; nearly all actives have a fitted effect of over 55% in size
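Growth kinetics read by CellTiter-Glo luminescence after ≥48 hr at 37 °C. Cells: DT40 Tdp1-/- stably carrying human TDP1, 400 per well, compound exposure in the absence of CPT (DMSO vehicle).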
HT1080NT lethal – kills 2HG-producing HT-1080-NT fibrosarcoma cells; HT-1080-NT fibrosarcoma viability, CellTiter-Glo ATP luminescence, 48 h; Potency, µM (doses to about 46.1 µM), inactives show top-dose activity, negative = less viability, hits mostly cytotoxic; actives 1.6% (n = 360,000);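 note: NT is the 2HG producing partner of a matched IDH1 knockdown line; potency is the fitted concentration of half-maximal effect; 0% = DMSO-treated cells and -100% = media-only wells without cells; nearly all actives have a fitted effect of over 55% in size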
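A 48-hour cytotoxicity screen used HT-1080-NT cells plated 2 hours before compound delivery. ATP-based CellTiter-Glo luminescence measured viability, normalized to DMSO and no-cell controls.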
The depositor's hits bear a star; ! = not confirmed by another sample. Unless noted, calls come from the whole dose curve; as a rule, active = well fitted curve in the direction sought with a large enough effect; inconclusive = small, poorly fitted or top-dose-only effect, or another doubt; inactive = no such curve, though single readings can be large; an effect the other way counts as inactive or inconclusive. Unless noted, % is set by controls: 0 for no effect and ±100 for the full control effect.

What do the screens show for `CC(C)C[C@@H](CN1CCC[C@@H]1CN1C(=S)NC[C@@H]1Cc1ccc(O)cc1)N1C[C@H](Cc2ccccc2)N(CCc2ccccc2)C1=S`?
HT1080 IDH1KD tx: -19%; TDP1 cell CPT: inconclusive; IL-1B inflam inh: -17; TDP1 cell noCPT: inconclusive; HT1080NT lethal: -14%

What do the screens show for `COc1ccc(CN2C(=O)CN(S(C)(=O)=O)CC2(C)C(=O)Nc2c(C)cccc2C)cc1` (stereo not given)?
HT1080 IDH1KD tx: 0%; TDP1 cell CPT: 8%; IL-1B inflam inh: 0; TDP1 cell noCPT: 20%; HT1080NT lethal: 8%

How did COc1cccc(Cn2c(NCc3cccnc3)nc3c2c(=O)n(C)c(=O)n3C)c1 do in these assays?
HT1080 IDH1KD tx: 5.2µM*; TDP1 cell CPT: 1µM*; ELG1 DNA repair: inconclusive; IL-1B inflam inh: 24; TDP1 cell noCPT: 1µM*; HT1080NT lethal: 4.6µM*

What do the screens show for `Cc1ccc2c(Cl)cc(Cl)c(OCC(=O)Nc3cccc(S(=O)(=O)N(C)C)c3)c2n1`?
HT1080 IDH1KD tx: 1%; TDP1 cell CPT: inconclusive; ELG1 DNA repair: -15%; IL-1B inflam inh: 24; TDP1 cell noCPT: 21µM*; HT1080NT lethal: -1%

How did COc1ccc(-c2cc(CNc3nc(NCc4ccccc4OC)nc4ccsc34)on2)cc1 do in these assays?
HT1080 IDH1KD tx: 15µM*; TDP1 cell CPT: 16µM*; IL-1B inflam inh: 0; TDP1 cell noCPT: 26µM*; HT1080NT lethal: 18µM*

How did COC(=O)c1ccc2nc(C)cc(Nc3ccc(N(C)C)cc3)c2c1 do in these assays?
HT1080 IDH1KD tx: -16%; TDP1 cell CPT: -1%; ELG1 DNA repair: -11%; IL-1B inflam inh: 8; TDP1 cell noCPT: inconclusive; HT1080NT lethal: -20%

What do the screens show for `O=C(Nc1sc2c(c1C(=O)O)CCCCC2)c1ccccc1`?
HT1080 IDH1KD tx: -23%; TDP1 cell CPT: inconclusive; ELG1 DNA repair: inconclusive; IL-1B inflam inh: 31; TDP1 cell noCPT: inconclusive; HT1080NT lethal: -14%

What do the screens show for `CCCOc1ccc(C(=O)Nc2ccc3c(c2)OCO3)cc1`?
HT1080 IDH1KD tx: inconclusive; TDP1 cell CPT: 3%; ELG1 DNA repair: inconclusive; IL-1B inflam inh: -2; TDP1 cell noCPT: 13%; HT1080NT lethal: -4%

How did COc1ccccc1CNc1nc(NCc2ccccc2F)c2sccc2n1 do in these assays?
HT1080 IDH1KD tx: 21µM*; TDP1 cell CPT: 2.9µM*; IL-1B inflam inh: -83*; TDP1 cell noCPT: 4.1µM*; HT1080NT lethal: 23µM*

What do the screens show for `COc1cccc(NC(=S)/C(=C(\[O-])c2ccc(C)c([N+](=O)[O-])c2)[n+]2ccccc2)c1`?
HT1080 IDH1KD tx: -6%; TDP1 cell CPT: -23%; ELG1 DNA repair: inconclusive; IL-1B inflam inh: -15; TDP1 cell noCPT: -25%; HT1080NT lethal: -6%

How did C=C1c2cccc(OC)c2O[C@H](C(=O)OCC)[C@@H]1CC(CC)CCCC (stereo not given in full) do in these assays?
HT1080 IDH1KD tx: 1%; TDP1 cell CPT: inconclusive; ELG1 DNA repair: 2%; IL-1B inflam inh: 22; TDP1 cell noCPT: inconclusive; HT1080NT lethal: 0%

How did CCn1c(=O)c2cc(C(=O)N3CCN(c4cccc(Cl)c4)CC3)sc2c2ccccc21 do in these assays?
TDP1 cell CPT: 15µM*; TDP1 cell noCPT: 23µM*

What do the screens show for `COc1ccc(CCNc2ncnc3c2c(C)c(C)n3CCCN(C)C)cc1OC`?
HT1080 IDH1KD tx: 3%; TDP1 cell CPT: -36%; ELG1 DNA repair: 8%; IL-1B inflam inh: -20; TDP1 cell noCPT: inconclusive; HT1080NT lethal: 13%

Results for O=C(NCCCCc1ccccc1)c1cccc(NC(=O)C2CCCC2)c1 ?
HT1080 IDH1KD tx: -4%; TDP1 cell CPT: inconclusive; IL-1B inflam inh: inconclusive; TDP1 cell noCPT: inconclusive; HT1080NT lethal: -4%

Results for C[C@]12CCC(=O)C=C1CC[C@@H]1[C@@H]2[C@@H](O)C[C@@]2(C)[C@H]1CC[C@]2(O)C(=O)COC(=O)CCC(=O)O ?
HT1080 IDH1KD tx: 29%; TDP1 cell CPT: inconclusive; ELG1 DNA repair: 23%; IL-1B inflam inh: inconclusive; TDP1 cell noCPT: 8.4µM*!; HT1080NT lethal: inconclusive

What do the screens show for `CCOc1ccc(CCNC(=O)c2cnc(C)cn2)cc1OCC`?
HT1080 IDH1KD tx: 1%; TDP1 cell CPT: -20%; ELG1 DNA repair: 2%; IL-1B inflam inh: 14; TDP1 cell noCPT: 1%; HT1080NT lethal: 5%

Results for Cc1ccc(S(=O)(=O)N2CCOCC2)cc1NC(=O)Nc1ccc([N+](=O)[O-])cc1 ?
HT1080 IDH1KD tx: 7%; TDP1 cell CPT: inconclusive; ELG1 DNA repair: 1%; IL-1B inflam inh: -3; TDP1 cell noCPT: inconclusive; HT1080NT lethal: 0%

Results for N#CC1=C(Nc2ccccc2)SC=C(c2ccc(Cl)c(Cl)c2)N=C1N1CCOCC1 ?
HT1080 IDH1KD tx: -12%; TDP1 cell CPT: 13µM*; ELG1 DNA repair: -24%; IL-1B inflam inh: -80*; TDP1 cell noCPT: inconclusive; HT1080NT lethal: -19%

What do the screens show for `CCCCCOc1ccc(C(=O)NCC2(c3ccccc3)CCOCC2)cc1`?
HT1080 IDH1KD tx: inconclusive; TDP1 cell CPT: inconclusive; ELG1 DNA repair: 33%; IL-1B inflam inh: -25; TDP1 cell noCPT: inconclusive; HT1080NT lethal: -5%

Results for N#Cc1c(-c2ccccc2)c(-c2ccccc2)nn(CC(=O)NNC(=O)Nc2ccc(Cl)c(Cl)c2)c1=O ?
HT1080 IDH1KD tx: 15µM*; TDP1 cell CPT: inconclusive; ELG1 DNA repair: inconclusive; IL-1B inflam inh: 8; TDP1 cell noCPT: inconclusive; HT1080NT lethal: 21µM*

Results for Fc1ccc(Nc2nc(NCc3ccco3)c3ccccc3n2)cc1 ?
HT1080 IDH1KD tx: -18%; TDP1 cell CPT: 9.2µM*; ELG1 DNA repair: 23µM*; IL-1B inflam inh: -102*; TDP1 cell noCPT: 6.5µM*; HT1080NT lethal: inconclusive

Results for CCN(CC)S(=O)(=O)c1cccc(C(=O)Nc2cc(C)nn2-c2ccccc2)c1 ?
HT1080 IDH1KD tx: 2%; TDP1 cell CPT: 2%; ELG1 DNA repair: 23µM*; IL-1B inflam inh: 22; TDP1 cell noCPT: inconclusive; HT1080NT lethal: -14%

What do the screens show for `Cc1c(C(=O)N(CCO)C(C)C)cnn1-c1ncc2c(n1)-c1ccccc1CCC2`?
TDP1 cell CPT: 4%; TDP1 cell noCPT: inconclusive

Results for CCOc1ccc(Cl)cc1-c1cc(C(=O)Nc2ccc(C(C)C)cc2)[nH]n1 ?
HT1080 IDH1KD tx: -25%; TDP1 cell CPT: inconclusive; IL-1B inflam inh: -9; TDP1 cell noCPT: 16µM*; HT1080NT lethal: -24%

What do the screens show for `CCOC(=O)c1noc2ncnc(N3CCN(c4cccc(C(F)(F)F)c4)CC3)c12`?
TDP1 cell CPT: 16µM*; TDP1 cell noCPT: 13µM*
